The values below come from PubChem BioAssay (NCATS).

Test [1] in a line: Quantitative highthroughput screen to assess conditional lethalithy of NOMO1 cells grown in RPMI1640 with untreated serum (RPMI+s) (AID 1963876). Also: nearly all actives have a fitted effect of over 35% in size. Also: potency is read from the fitted curve at half-maximal effect.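 As to viability: 100% = DMSO wells and 0% = empty wells without cells.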 The method in brief:
(§1)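 Each medium arm—HPLM with 10% dialyzed FBS, or RPMI1640 with 5 mM glucose and 10% untreated or dialyzed FBS—was screened against an 11-point, 3-fold compound titration for 48 h at 37 °C, with CellTiter-Glo luminescence as endpoint.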

Test [2] is described as follows: Quantitative highthroughput screen to assess conditional lethalithy of NOMO1 cells grown in RPMI1640 with dialyzed fetal bovine serum (RPMI+ds) (AID 1963877). Also: nearly all actives have a fitted effect of over 30% in size. Also: potency is read from the fitted curve at half-maximal effect.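 As to viability: series mostly up to about 46 µM; 100% = DMSO control wells and 0% = empty wells.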 The method in brief: as §1
Test [3] can be described thus: Quantitative highthroughput screen to assess conditional lethalithy of P12 Ichikawa cells grown in Human Plasma-Like Medium with dialyzed fetal bovine serum (HPLM+ds) (AID 1963879). Also: nearly all actives have a fitted effect of over 35% in size. Also: potency is read from the fitted curve at half-maximal effect. As to viability: series mostly up to about 46 µM. The note with it: Potency: viability. Put shortly:
as §1

Test [4] in a line: Quantitative highthroughput screen to assess conditional lethalithy of P12 Ichikawa cells grown in RPMI1640 with dialyzed fetal bovine serum (RPMI+ds) (AID 1963880). Also: nearly all actives have a fitted effect of over 35% in size. Also: potency is read from the fitted curve at half-maximal effect.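 As to viability: 100% = DMSO wells and 0% = empty wells on each plate.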 To be noted: Potency: P12-Ichikawa viability. The method in brief:
as §1

Test [5] can be described thus: Quantitative highthroughput screen to assess conditional lethalithy of P12 Ichikawa cells grown in RPMI1640 with untreated serum (RPMI+s) (AID 1963881). Also: nearly all actives have a fitted effect of over 35% in size. Also: potency is read from the fitted curve at half-maximal effect.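 As to viability: series mostly up to about 46 µM; 100% = DMSO wells and 0% = empty wells without cells.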 The note with it: Potency: viability. Put shortly: as §1
Test [6] is described as follows: Quantitative highthroughput screen to assess conditional lethalithy of SEM cells grown in Human Plasma-Like Medium with dialyzed fetal bovine serum (HPLM+ds) (AID 1963882). Also: nearly all actives have a fitted effect of over 35% in size. Also: potency is read from the fitted curve at half-maximal effect. As to viability: series mostly up to about 46 µM. Put shortly: as §1
Test [7] is described as follows: Quantitative highthroughput screen to assess conditional lethalithy of SEM cells grown in RPMI1640 with unreated serum (RPMI+s) (AID 1963883). Also: nearly all actives have a fitted effect of over 35% in size. Also: potency is read from the fitted curve at half-maximal effect.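 As to viability: 100% = DMSO wells and 0% = empty wells without cells.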 Put shortly:
as §1

The nature of test [8]: Quantitative highthroughput screen to assess conditional lethalithy of SEM cells grown in RPMI1640 with dialyzed fetal bovine serum (RPMI+ds) (AID 1963884). Also: nearly all actives have a fitted effect of over 35% in size. Also: potency is read from the fitted curve at half-maximal effect.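 As to viability: series mostly up to about 46 µM; 100% = DMSO control wells and 0% = empty wells without cells.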 The method in brief: as §1
Test [9] is described as follows: Quantitative highthroughput screen to assess conditional lethalithy of NOMO1 cells grown in Human Plasma-Like Medium with dialyzed fetal bovine serum (HPLM+ds) (AID 1963878). Put shortly:
as §1

A short description of test [10]: Cellular viability qHTS for adrenocortical cancer (ACC) cell line SW-13 (AID 1963989). Also: nearly all actives have a fitted effect of over 65% in size. Also: potency is read from the fitted curve at half-maximal effect.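 As to activity (max response): cells grown in serum-free medium with ITS supplement; % is scaled to controls: 0 for no effect and ±100 for the full control effect.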 The note with it: SW-13 ACC cells viability, CellTiter-Glo, 48 h; activity (max response): hits give low values. Put shortly:
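Luminescent ATP read-out (CellTiter-Glo, 20 min at room temperature) measured metabolically competent SW-13 cells after 48 h compound treatment. Final concentrations spanned up to 46 uM; bortezomib served as positive control.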
A general note: In qHTS, concentration-response curves come from the screen itself.

A short description of test [11]: Cellular viability qHTS for adrenocortical cancer (ACC) cell line NCI-H295R (AID 1963990).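 Also: 0% = DMSO only wells and -100% = full killing with cytotoxic reference compound; nearly all actives have a fitted effect of over 60% in size.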 The method in brief: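 IC50 and maximal efficacy derive from four-parameter logistic modelling of titration curves, with reads scaled between DMSO-only wells (0%) and doxorubicin hydrochloride (100% inhibition). Compounds spanned up to 46 uM over 48 h.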

The structures appear in SMILES notation. Inconclusive results are not listed. Unmarked numbers belong to inactive results. Calls of active or inactive are those of the source. Calls follow the shape of the dose curve; as a rule, active = well fitted curve in the direction sought with a large enough effect; inconclusive = small, poorly fitted or top-dose-only effect, or another doubt; inactive = no such curve, though single readings can be large; an effect the other way counts as inactive or inconclusive.

As to `C1=CCOCc2cc(ccc2OCCN2CCCC2)Nc2nccc(n2)-c2cccc(c2)OCC1`, the Potency in test [1] was 7.43 µM (active); in test [2], 6.62 µM (active); in test [3] it was 10.5 µM (active); in [4] it was 13.2 µM (active); in [5] it was 13.2 µM (active); in test [6], 3.32 µM (active). Moreover, the Potency in [7] and in [8] was 4.18 µM (active) throughout.
Take `COc1ccc2c3c1OC1C[C@@H](O)C=C[C@@]31CCN(C)C2` (stereo not given in full): the Potency entry in test [1], in [2], in test [3], in test [4], in test [5] and in test [6] was “inactive” throughout. In addition, the Potency entry in test [7] and in test [8] was “inactive” throughout.
Regarding `COc1cc(N2CCN(C)CC2)ccc1Nc1nc(N)c(C(=O)c2c(Cl)cccc2Cl)s1`, the Potency entry in test [1], in test [2] and in [9] was “inactive” each time. Also, in [7], the Potency was 20.9 µM (active).
For the compound `Clc1ccc(CCC(Cn2ccnc2)Sc2c(Cl)cccc2Cl)cc1` (stereo not given), the Potency result in test [1], in test [2], in test [3], in test [4] and in test [6] was “inactive” throughout.
Take `NCC(=O)Nc1ccc(-n2nc(C(F)(F)F)cc2-c2ccc3c(ccc4ccccc43)c2)cc1`: the Potency result in test [1], in test [6] and in test [7] was “inactive” throughout. For the same compound, the Potency in [2] is 9.35 µM (active); in test [3] it was 2.96 µM (active); in test [4] it was 2.96 µM (active).
With `C[C@]12CC[C@H](O)CC1=CCC1C2CC[C@]2(C)C(n3cnc4ccccc43)=CCC12` (stereo not given in full), the Potency result in test [1], in test [2], in [3], in [4], in test [5] and in test [6] was “inactive” in each case. Also, the Potency result in test [8] and in test [11] was “inactive” in each case. The activity (max response) in test [10] was -10.3%.
Regarding `C[C@H](CCC(=O)O)[C@H]1CC[C@H]2[C@@H]3[C@H](O)C[C@@H]4C[C@H](O)CC[C@]4(C)[C@@H]3CC[C@]12C`, the Potency entry in test [1], in test [2], in test [3], in [4], in test [5] and in test [6] was “inactive” throughout. For the same compound, the Potency result in test [7] and in test [8] was “inactive” each time.
Consider `COc1cccc(-c2cc(=O)c3ccccc3o2)c1N`, for which the Potency result in test [1], in [2], in test [3], in [4], in [5] and in [6] was “inactive” each time. Moreover, the Potency entry in test [8] and in test [11] was “inactive” each time. Besides, the activity (max response) in [10] was 0.813%.
As to `CC=CC1=C(C(=O)O)N2C(=O)[C@H](NC(=O)[C@H](N)c3ccc(O)cc3)[C@@H]2SC1`, the Potency in [1] is 1.18 µM (active); in [2], 2.64 µM (active); in test [3], 9.35 µM (active); in test [4] it was 13.2 µM (active); in [5] it was 9.35 µM (active). For the same compound, the Potency entry in [6], in test [7] and in [8] was “inactive” each time.
In the case of `O=c1c(-c2ccc(O)cc2)coc2cc(O)ccc12`, the Potency result in [1], in test [2], in [3], in test [4], in test [5] and in [6] was “inactive” throughout. Further, the Potency entry in [7] and in [8] was “inactive” throughout. In test [10], the activity (max response) is -14.3%.
With `NC(=O)N1c2ccccc2CC(=O)c2ccccc21`, the Potency entry in test [1], in test [2], in test [3], in test [4], in test [5] and in test [6] was “inactive” each time. Besides, the Potency result in [7] and in test [8] was “inactive” throughout. Besides, the activity (max response) in test [10] was 10.8%.
In the case of `CC(C)=CCCC(C)=CCCC(C)=CCCC(C)=CCCC(C)=CCCC(C)=CCCC(C)=CCCC(C)=CCCC(C)=CCO`, the Potency result in [1], in [2], in test [3], in test [4], in [5] and in test [6] was “inactive” throughout.
Consider `Nc1ccn([C@@H]2O[C@H](CO)[C@H](O)C2(F)F)c(=O)n1`, for which the Potency in test [1] was 0.0833 µM (active); in test [2] it was 0.0833 µM (active); in test [3] it was 0.0833 µM (active); in test [4], 0.0526 µM (active); in test [5], 0.0743 µM (active); in test [6] it was 0.0118 µM (active). For the same compound, the Potency in [7] is 0.0166 µM (active); in [8], 0.0059 µM (active).
Consider `O=C(CCN1CCN(C(=O)OCc2cc(Cl)cc(Cl)c2)CC1)c1ccc2[nH]c(=O)oc2c1`, for which the Potency entry in [1], in test [2] and in [9] was “inactive” throughout. The activity (max response) in test [10] is -15.7%.
As for `CCN(CC)CCOc1ccc(C(=C(Cl)c2ccccc2)c2ccccc2)cc1`, the Potency entry in test [1], in test [2], in [3], in test [6] and in test [7] was “inactive” throughout. Further, the Potency in test [4] is 20.9 µM (active).
Regarding `O=C1C(CCC(O)c2ccc(F)cc2)C(c2ccc(O)cc2)N1c1ccc(F)cc1` (stereo not given), the Potency entry in test [1], in test [2], in [3], in [4], in test [5] and in test [6] was “inactive” in each case. The Potency result in test [7] was “inactive”.
For the compound `CCN(C(=O)c1c(O)c2c(Cl)cccc2n(C)c1=O)c1ccccc1`, the Potency is 1.66 µM (active) in test [1]; 2.64 µM (active) in test [2]; 3.32 µM (active) in [3]; 1.66 µM (active) in test [4]; 2.35 µM (active) in test [5]; 0.59 µM (active) in test [6]. Further, the Potency in [7] was 0.332 µM (active); in [8], 0.418 µM (active); in test [10] it was 7.94 µM (active).
Take `CC1(C)[C@H]2CC[C@]3(C)[C@@H](C(=O)C=C4[C@@H]5C[C@@](C)(C(=O)O)CC[C@]5(C)CC[C@]43C)[C@@]2(C)CC[C@@H]1O`: the Potency result in test [1], in test [2], in test [3], in test [4], in test [5] and in test [6] was “inactive” each time. Also, the Potency result in [7] and in test [8] was “inactive” in each case.
With `CCN1CCCC1CNC(=O)c1cc(S(N)(=O)=O)ccc1OC` (stereo not given), the Potency entry in test [1], in test [2], in [3], in test [4] and in test [5] was “inactive” in each case.
On to `O=c1ccn([C@@H]2O[C@H](CO)[C@H](O)[C@H]2O)c(=O)[nH]1`, for which the Potency result in [1], in [2], in [3], in test [4], in test [5] and in test [6] was “inactive” in each case. Also, the Potency result in [7] and in [8] was “inactive” in each case.
`CC(C)(N)C(=O)N[C@H](COCc1ccccc1)C(=O)N1CCC2(CC1)CN(S(C)(=O)=O)c1ccccc12`: the Potency entry in test [1] and in test [11] was “inactive” in each case. The Potency in test [2] is 10.5 µM (active); in test [4], 23.5 µM (active); in test [5] it was 26.4 µM (active). Moreover, the activity (max response) in test [10] is -9.29%.
